Source: PubChem BioAssay (several laboratories)
Shown are actives, neighbours in structure and some others; about 6.9% of the full set was active somewhere.
MPTP block – permeability transition pore inhibition; isolated mouse mitochondria, Ca2+ swelling absorbance, 30 min; inhibition, % at 10 µM; 360,000 tested, 1.4% active;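 active = inhibition of 50% or more, scaled per plate between neutral and stimulator controls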;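 also: 0% = DMSO wells given calcium and 100% = 1 mM EGTA wells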
Beta cell apopt – beta cell apoptosis inhibition | INS-1E cytokine-induced death, ATP luminescence, 48 h; percent of positive-control rescue, neutral wells zero | protection from apoptosis, % (test concentration not listed) | 300,000 tested, 0.8% active;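 active = Every replicate reaches about 75%, or at least half do and their mean reaches it too, limit read from the data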;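 also: 0% = cytokine-treated negative control wells and 100% = positive control rescue; higher means more ATP so stronger rescue from cytokine killing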
CSC inhib – blocks cancer stem cells; cancer stem cell-like cells viability, luminescence; inhibition, % at 7.5 µM; 300,000 tested, 1.1% active; AID 2717; in the data active = inhibition above about 75%; tested in HMLE shEcad cells
Mdm2 MdmX PPI – disrupts the human Mdm2-MdmX interaction | SaOS-2 split-luciferase Mdm2/MdmX complementation, luminescence | O15151+Q00987 | inhibition, % at 8 µM | 330,000 tested, 3% active | AID 485346;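 active = inhibition of at least 50% at 8 µM in the primary screen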
SKKanGAS inh – blocks kanamycin growth of S. pyogenes SKKanGAS strain. BacTiter-Glo, 6 h. inhibition, % at 7.5 µM. 300,000 tested, 1.3% active. AID 1662;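 active = mean replicate score, as percent of positive control median, at least 50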;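 also: strain carries kanamycin resistance gene driven by streptokinase promoter and grows in 40 µg/ml kanamycin; loss of luminescence reflects streptokinase promoter inhibition or plain growth inhibition; 0% = median of DMSO wells and 100% = positive control at its reference dose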
GRIN3A LBD mod – modulators (binders) of human NR3A ligand-binding domain; NR3A LBD differential scanning fluorimetry, Tm shift; 0% = protein alone, 100% = glycine-bound protein; Tm shift relative to glycine control, % at 25 µM; 340,000 tested, 2.5% active; AID 1259313;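 active = melting temperature shift of at least 10% of the positive control shift, at one fixed dose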
Mdm2 MdmX conf – confirmation of human Mdm2/MdmX interaction inhibitors; shares compounds with Mdm2 MdmX PPI; Mdm2-MdmX binding, luminescent assay; inhibition, % at 8 µM; 10,000 tested, 55% active; in the data active = inhibition above about 40%
Full FLuc ctr – counter-screen for Mdm2/MdmX inhibitors: full-length luciferase; shares compounds with Mdm2 MdmX PPI; SaOS-2 full-length luciferase counterscreen, luminescence; inhibition, % at 8 µM; 6,200 tested, 77% active;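 active = mean inhibition at 8 µM reaching about 37%, which flags the compound as non-specific, limit read from the data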;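 also: p53-null SaOS-2 cells with luciferase driven by a doxycycline-inducible promoter; compound on cells about two nights before reading with doxycycline added after day one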
Starred values were filed as active, the others as inactive.

`COC(=O)[C@@]12C[C@@H](CC(=O)NCc3cccc4ccccc34)C(=O)N(Cc3ccc4c(c3)OCO4)C1=CCC(C)(C)C2` gave MPTP block -3.
Screening CCNc1nc(C23CC4CC(CC(C4)C2)C3)cs1 returned MPTP block 4, Beta cell apopt 9, CSC inhib 71, Mdm2 MdmX PPI -5, SKKanGAS inh -2 and GRIN3A LBD mod -1.
`N#Cc1cc2c(nc1SCC(=O)N1CCOCC1)CCCCC2` gave MPTP block 1, Mdm2 MdmX PPI 81*, SKKanGAS inh -2, GRIN3A LBD mod 4, Mdm2 MdmX conf 86* and Full FLuc ctr 115*.
`CCN(CC(=O)Nc1ccc2c(c1)OCCO2)C(=O)c1ccc(C(F)(F)F)cc1` gave MPTP block -1, CSC inhib -14, Mdm2 MdmX PPI -13, SKKanGAS inh -4 and GRIN3A LBD mod 0.
For Cc1cccc(/C=C/C(=O)c2ccc([N+](=O)[O-])o2)c1 the results were MPTP block 0, Beta cell apopt 117*, CSC inhib 24, Mdm2 MdmX PPI 100*, SKKanGAS inh 56*, GRIN3A LBD mod -7, Mdm2 MdmX conf 100* and Full FLuc ctr 53*.
Screening COc1ccc(NS(=O)(=O)c2cc(NC(=O)c3cc(F)c(F)c(F)c3F)ccc2N2CCCC2)cc1 returned MPTP block 1, Beta cell apopt 0, CSC inhib 43, Mdm2 MdmX PPI 61*, SKKanGAS inh 12, GRIN3A LBD mod 1 and Mdm2 MdmX conf 30.
Screening COc1ccc(NS(=O)(=O)c2cc(NC(=O)c3ccccc3)ccc2N2CCOCC2)cc1 returned MPTP block -1, Beta cell apopt 10, CSC inhib 29, Mdm2 MdmX PPI 60*, GRIN3A LBD mod -8 and Mdm2 MdmX conf 32.
Screening O=C(NC1CCCCC1)c1ccc(S(=O)(=O)c2ccccc2Cl)c([N+](=O)[O-])c1 returned Beta cell apopt -4, CSC inhib 10, Mdm2 MdmX PPI 77*, SKKanGAS inh -4, Mdm2 MdmX conf 66* and Full FLuc ctr 17.
For CC(NCc1ccc(S(N)(=O)=O)cc1)C(=O)N1c2ccccc2CC1C (stereo not given) the results were MPTP block 1, Beta cell apopt -3, CSC inhib -1, Mdm2 MdmX PPI 3, SKKanGAS inh -5 and GRIN3A LBD mod 1.
For Cc1ccc(C(=O)N2CCN(c3ccccn3)CC2)cc1Cl the results were MPTP block 0, Beta cell apopt 1, CSC inhib 1, Mdm2 MdmX PPI -2, SKKanGAS inh -2 and GRIN3A LBD mod -1.
Screening Cc1ccc2c(=O)[nH]c(Cc3ccccc3C(=O)O)nc2c1 returned MPTP block 2, Beta cell apopt 0, CSC inhib -1, Mdm2 MdmX PPI 24, SKKanGAS inh 1 and GRIN3A LBD mod 2.
For N/C(=N\OC(=O)c1ccc2ccccc2c1)c1ccccc1Cl the results were MPTP block -2, Beta cell apopt -6, CSC inhib -7, Mdm2 MdmX PPI 100*, SKKanGAS inh 8, GRIN3A LBD mod 2, Mdm2 MdmX conf 68* and Full FLuc ctr 77*.
`COc1ccc(-c2oc3ncnc(NCCN4CCOCC4)c3c2-c2ccc(OC)cc2)cc1` gave MPTP block 1, Beta cell apopt 41, CSC inhib 34, Mdm2 MdmX PPI 80*, SKKanGAS inh 28, GRIN3A LBD mod -6 and Mdm2 MdmX conf 37.
For CC(=O)c1ccccc1NC(=O)c1ccc2c(c1)NC(=O)C(C)S2 (stereo not given) the results were MPTP block -1, Beta cell apopt 4, CSC inhib 4, Mdm2 MdmX PPI -37, SKKanGAS inh -1 and GRIN3A LBD mod -2.
